Among the data in PubChem BioAssay (EPA / NIEHS) are outcome and AC50 values, retold here.

Molecules are shown by their SMILES. Active and inactive are the calls of the source. Rule for the calls: active = hit-call score of the fitted dose curve at least 0.9, where 1 is the maximum; inactive = score below 0.9.

One assay is described as follows: CCTE_Padilla_ZF_Score.Swim_bladder: CCTE's 144 Hour Post-fertilization zebrafish Assay Score for Swim Bladder Malformation, Padilla Lab (AID 2284408). The procedure, abridged:
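Swim bladder inflation scored at 6 dpf by two blinded observers under a stereo microscope. Exposure ran from 6–8 hpf in sealed wells of 10% Hanks' at 26C, with rinsing at 5 dpf; DMSO served as baseline.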
Take `FC(F)(F)C(F)(F)C(F)(F)C(F)(F)C(F)(F)C(F)(F)CC1CO1` (stereo not drawn): the call was inactive.
Still for that read-out and setting: to `C=CC(F)(F)C(F)(F)C(F)(F)C(F)(F)C(F)(F)C(F)(F)C(F)(F)C(F)(F)F` belongs “inactive”; to `FC(F)(F)C(F)(F)C(F)(F)C(F)(F)C(F)(F)C(F)(F)C(F)(F)C(F)(F)F`, “inactive”.
For `FC(F)(F)C(F)(F)C(F)(F)C(F)(F)C(F)(F)C(F)(F)C(F)(F)I`, the AC50 (in general, the concentration giving half of the maximal activity seen) is 63.8 µM (active).
Consider `O=C(O)C(F)(F)C(F)(F)OC(F)(F)F`, for which the outcome was inactive.
The same measure, in the same setting: as for `O=C(O)C(F)(F)C(F)(F)C(F)F`, the entry is “inactive”.
On the same count and under the same terms, as for `O=C(O)C(F)(F)C(F)(F)F`, the entry is “inactive”; as for `N=C(N)C(F)(F)C(F)(F)C(F)(F)C(F)(F)C(F)(F)C(F)(F)C(F)(F)F`, “inactive”.
Turning to `O=C(O)C(F)(F)C(F)(F)C(F)(F)C(F)(F)C(F)(F)C(F)(F)C(F)(F)C(F)(F)Cl`, the AC50 was 9.95 µM (active).
`O=S(=O)(OCCOC(F)(F)F)C(F)(F)F`: the compound was called inactive.
Take `FC(F)(F)C(F)(F)CNCC(F)(F)C(F)(F)F`: the concentration at half-maximal activity (AC50) was 0.00275 µM (active).
On to `O=C(O)C(F)(OC(F)(F)C(F)(OC(F)(F)C(F)(OC(F)(F)C(F)(F)C(F)(F)F)C(F)(F)F)C(F)(F)F)C(F)(F)F` (stereo not drawn), for which the compound was classed as inactive.
For the compound `C=CC(=O)OCC(F)(F)C(F)(F)C(F)(F)C(F)(F)COC(=O)C=C`, the AC50 is 4.37 µM (active).
Take `O=C(O)C=C(C(F)(F)F)C(F)(F)F`: the outcome was inactive.
Turning to `Cc1ccc(S(=O)(=O)OCC(F)(F)C(F)(F)C(F)(F)C(F)(F)C(F)(F)C(F)F)cc1`, the AC50 was 9.81 µM (active).
On to `FC(F)(F)C(F)(F)C(F)(F)CI`, for which the result was inactive.
Regarding `O=S(=O)(O)C(F)(F)C(F)(F)C(F)(F)C(F)(F)C(F)(F)C(F)(F)C(F)(F)F`, the AC50 was 21.3 µM (active).
Turning to `CCCCCCCCC(F)(F)C(F)(F)C(F)(F)C(F)(F)C(F)(F)C(F)(F)F`, the outcome was inactive.
Same read-out and setting: to `C=C(C)C(=O)OCCC(F)(F)C(F)(F)C(F)(F)C(F)(F)C(F)(C(F)(F)F)C(F)(F)F` belongs “inactive”.
Still for that read-out and setting: as for `OCC(F)(F)C(F)(F)C(F)(F)C(F)F`, the entry is “inactive”.
As to `FC(F)(F)C(F)(F)C(F)(F)C(F)(F)C(F)(F)CCI`, the AC50 was 30.4 µM (active).
For `O=C(O)C(F)(F)C(F)(F)C(F)(F)C(F)(F)C(F)(F)C(F)(F)C(F)(F)C(F)(F)C(F)(F)C(F)(F)C(F)(F)C(F)(F)C(F)(F)F`, the call was inactive.
On the same count and under the same terms, as for `C=CC(=O)OCC(F)(F)C(F)(F)C(F)(F)C(F)(F)C(F)(F)C(F)(F)C(F)(F)F`, the entry is “inactive”; as for `FC(F)(F)C(F)(F)C(F)(F)C(F)(F)C(F)(F)C(F)(F)C(F)(F)C(F)(F)CCS`, “inactive”.
The same measure, in the same setting: to `FC(F)(F)C(F)(F)C(F)(F)C(F)(F)CCI` belongs “inactive”; to `O=C(O)C(F)(F)C(F)(F)C(F)(F)F`, “inactive”.
On the same count and under the same terms, to `FC(F)(Br)C(F)(F)C(F)(F)C(F)(F)C(F)(F)C(F)(F)Br` belongs “inactive”.
Consider `FC(F)(I)C(F)(F)C(F)(F)C(F)(F)I`, for which the AC50 is 27.5 µM (active).
As for `O=C(O)C(F)(F)C(F)(F)C(F)(F)C(F)(F)C(F)(F)C(F)(F)C(F)(F)C(F)(F)C(F)(F)C(F)(F)C(F)(F)C(F)(F)F`, the call was inactive.

The nature of another assay: CCTE_Padilla_ZF_Score.Position: CCTE's 144 Hour Post-fertilization zebrafish Assay Score for Position, Padilla Lab (AID 2284409). Put shortly: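 Wild-type zebrafish embryos (with chorions) exposed singly from 6–8 hpf in sealed wells of Hanks' solution at 26C, rinsed at 5 dpf. At 6 dpf, blinded assessors scored abnormal water-column position by brightfield stereomicroscopy, relative to DMSO.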
Take `FC(F)(F)C(F)(F)C(F)(F)C(F)(F)C(F)(F)C(F)(F)CC1CO1` (stereo not drawn): the compound was called inactive.
The same measure, in the same setting: to `C=CC(F)(F)C(F)(F)C(F)(F)C(F)(F)C(F)(F)C(F)(F)C(F)(F)C(F)(F)F` belongs “inactive”; to `FC(F)(F)C(F)(F)C(F)(F)C(F)(F)C(F)(F)C(F)(F)C(F)(F)C(F)(F)F`, “inactive”; to `FC(F)(F)C(F)(F)C(F)(F)C(F)(F)C(F)(F)C(F)(F)C(F)(F)I`, “inactive”.
Same read-out and setting: to `O=C(O)C(F)(F)C(F)(F)OC(F)(F)F` belongs “inactive”.
As to `O=C(O)C(F)(F)C(F)(F)C(F)F`, the compound was classed as inactive.
Same read-out and setting: to `O=C(O)C(F)(F)C(F)(F)F` belongs “inactive”; to `N=C(N)C(F)(F)C(F)(F)C(F)(F)C(F)(F)C(F)(F)C(F)(F)C(F)(F)F`, “inactive”.
Consider `O=C(O)C(F)(F)C(F)(F)C(F)(F)C(F)(F)C(F)(F)C(F)(F)C(F)(F)C(F)(F)Cl`, for which the AC50 is 70.4 µM (active).
On to `O=S(=O)(OCCOC(F)(F)F)C(F)(F)F`, for which the result was inactive.
Take `FC(F)(F)C(F)(F)CNCC(F)(F)C(F)(F)F`: the compound was called inactive.
Same read-out and setting: to `O=C(O)C(F)(OC(F)(F)C(F)(OC(F)(F)C(F)(OC(F)(F)C(F)(F)C(F)(F)F)C(F)(F)F)C(F)(F)F)C(F)(F)F` (stereo not drawn) belongs “inactive”; to `C=CC(=O)OCC(F)(F)C(F)(F)C(F)(F)C(F)(F)COC(=O)C=C`, “inactive”.
Same read-out and setting: as for `O=C(O)C=C(C(F)(F)F)C(F)(F)F`, the entry is “inactive”; as for `Cc1ccc(S(=O)(=O)OCC(F)(F)C(F)(F)C(F)(F)C(F)(F)C(F)(F)C(F)F)cc1`, “inactive”; as for `FC(F)(F)C(F)(F)C(F)(F)CI`, “inactive”.
Consider `O=S(=O)(O)C(F)(F)C(F)(F)C(F)(F)C(F)(F)C(F)(F)C(F)(F)C(F)(F)F`, for which the AC50 is 22 µM (active).
In the case of `CCCCCCCCC(F)(F)C(F)(F)C(F)(F)C(F)(F)C(F)(F)C(F)(F)F`, the result was inactive.
The same measure, in the same setting: as for `C=C(C)C(=O)OCCC(F)(F)C(F)(F)C(F)(F)C(F)(F)C(F)(C(F)(F)F)C(F)(F)F`, the entry is “inactive”; as for `OCC(F)(F)C(F)(F)C(F)(F)C(F)F`, “inactive”; as for `FC(F)(F)C(F)(F)C(F)(F)C(F)(F)C(F)(F)CCI`, “inactive”.
On the same count and under the same terms, as for `O=C(O)C(F)(F)C(F)(F)C(F)(F)C(F)(F)C(F)(F)C(F)(F)C(F)(F)C(F)(F)C(F)(F)C(F)(F)C(F)(F)C(F)(F)C(F)(F)F`, the entry is “inactive”; as for `C=CC(=O)OCC(F)(F)C(F)(F)C(F)(F)C(F)(F)C(F)(F)C(F)(F)C(F)(F)F`, “inactive”; as for `FC(F)(F)C(F)(F)C(F)(F)C(F)(F)C(F)(F)C(F)(F)C(F)(F)C(F)(F)CCS`, “inactive”.
Take `FC(F)(F)C(F)(F)C(F)(F)C(F)(F)CCI`: the compound was called inactive.
The same measure, in the same setting: as for `O=C(O)C(F)(F)C(F)(F)C(F)(F)F`, the entry is “inactive”; as for `FC(F)(Br)C(F)(F)C(F)(F)C(F)(F)C(F)(F)C(F)(F)Br`, “inactive”; as for `FC(F)(I)C(F)(F)C(F)(F)C(F)(F)I`, “inactive”.
On the same count and under the same terms, to `O=C(O)C(F)(F)C(F)(F)C(F)(F)C(F)(F)C(F)(F)C(F)(F)C(F)(F)C(F)(F)C(F)(F)C(F)(F)C(F)(F)C(F)(F)F` belongs “inactive”.
